PubChem BioAssay AID1347076 (National Center for Advancing Translational Sciences (NCATS), 2019)
The whole screen tested about 400,000 compounds, of which about 13,000 (3.2%) were called active. About 18% were inconclusive and are not listed. This is one part of a sample in which actives are shown more often than they occur. Values without a mark were called inactive. Calls follow the shape of the dose curve; as a rule, active = well fitted cell-killing curve with a large enough effect; inconclusive = small, poorly fitted or top-dose-only effect, or effect the other way; inactive = flat fitted curve, though single readings scatter.

Assay: qHTS assay for MDR1-selective chemotherapeutics: Primary screen using the drug-selected MDR subline cells KB-V1; also: nearly all actives have a fitted effect of over 60% in size
Settings: KB-V1 MDR cells viability, CellTiter-Glo, 72 h; series mostly up to 46.1 µM; activity change, negative = cytotoxicity: at the top concentration
Method in brief: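 Cytotoxicity toward P-gp-expressing KB-V1 cells was determined as loss of CellTiter-Glo luminescence after 72 h at 37 degrees C. Compounds were tested in quantitative HTS format across a concentration range, with curves fitted to normalized data.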
% is scaled to controls: 0 for no effect and ±100 for the full control effect; potency is read from the fitted curve at half-maximal effect.

Row | Structure (SMILES) | activity change, negative = cytotoxicity | Potency
1 | Cc1ccc(S(=O)(=O)N2C[C@]3(O)C[C@@H]4C(=O)N(c5ccccc5)C(=O)[C@@H]4C[C@]3(OC(=O)NC3CC3)C2)cc1 | 75.5% | 
2 | COCC(=O)N(C)C[C@H]1Oc2cc(Br)ccc2S(=O)(=O)N([C@H](C)CO)C[C@H]1C | 13.1% | 
3 | COCCCNCCOCCOc1ccc(Cl)cc1Br | -3.06% | 
4 | CCc1nc(N2CCN(C(C)=O)CC2)c2c3c(sc2n1)CCCC3 | 0.835% | 
5 | COc1ccccc1NC(=O)CSc1nnc(CNC(=O)c2ccccc2F)o1 | 0% | 
6 | Cc1ccc(CC2CC(=O)N(c3cc(C)ccc3C)C2=O)cc1 (configuration not stated) | -2.95% | 
7 | Cc1sc2nc(-c3ccccc3F)oc(=O)c2c1C | 23.8% | 
8 | C(=Nc1ccc(/C=C/c2ccnc3ccccc23)cc1)c1cc2c3c(c1)CCCN3CCC2 | -3.26% | 
9 | CCN(Cc1cc2cc(C)ccc2[nH]c1=O)S(=O)(=O)c1ccccc1 |  | 3.66 µM (active)
10 | COc1ccccc1CC(=O)Nc1ccc([N+](=O)[O-])cc1OC |  | 16.4 µM (active)
11 | COc1ccc(-c2nc(CN3CCC(C(=O)NCc4ccccc4)CC3)c(C)o2)cc1OC | 31.3% | 
12 | COc1ccc(NC2CCCN(C(=O)c3ccccc3-c3ncc[nH]3)C2)cc1 (configuration not stated) | 18.4% | 
13 | O=C(Nc1ccc(F)cc1)c1ccc(S(=O)(=O)NCc2cccnc2)cc1 | 0% | 
14 | CCNC(=O)C1(C)CCN(Cc2ccc(C(=O)OCC)o2)C1 (configuration not stated) | 2.24% | 
15 | CCOC(=O)C1CCCN(C(=O)c2ccc(C)c(F)c2)CC1 (configuration not stated) | 2.89% | 
16 | O=C1NC(O)CCN1C1CC(O)C(CO)O1 (configuration not stated) | 3.08% | 
17 | CCc1nc2ccc(C(=O)N3CCN(S(=O)(=O)CC)CC3)cn2c1N(C=O)CCC(C)C | -1.32% | 
18 | COc1ccccc1CNc1nc(Nc2ccccc2Cl)c2sccc2n1 | -8.34% | 
19 | CCOC(=O)c1cccc(NC(=O)CCn2nnc3ccccc32)c1 |  | 8.2 µM (active)
20 | O=C(C(=O)N1CCC(c2ccccc2)CC1)c1ccccc1 | -16.7% | 
21 | COc1ccc(OC)c(C(O)c2ncc(-c3cccc(C(F)(F)F)c3)[nH]2)c1 (configuration not stated) | -21.4% | 

Row | Structure (SMILES) | activity change, negative = cytotoxicity | Potency
22 | CC1CC(NC(=S)N(C)C)CC(C)(C)C1 (configuration not stated) | -7.02% | 
23 | COc1ccc(-c2cnc3c(c2)C(=O)N([C@H](C)CO)C[C@@H](C)[C@H](CN(C)Cc2ccccc2)O3)cc1 | 20.4% | 
24 | CC1(C)OC(=O)C2=C(C[C@@H](C3CC3)O[C@H]2CCc2cccc(Cl)c2)O1 | -17% | 
25 | Cn1c(CCN2CCN(c3ccccn3)CC2)nc2cc(NS(=O)(=O)c3ccc(F)cc3)ccc21 | -19.1% | 
26 | Cc1ccc(-c2nn3c(=O)cc(CN4CCN(S(=O)(=O)c5ccc(Cl)cc5)CC4)nc3s2)cc1 | -6.24% | 
27 | Oc1ccc(Br)cc1/C=N/Nc1ccccn1 | 0.606% | 
28 | COc1ccc([C@H]2N[C@]3(CCCN(CC4CCCCC4)C3=O)[C@H]3C(=O)N(C)C(=O)[C@@H]23)cc1 | -23% | 
29 | Cc1cc(C(=O)N/N=C\C(Br)=C\c2ccccc2)c(C)o1 | -3.75% | 
30 | COc1cc(C#Cc2ccc3cc(CCCO)oc(=O)c3c2)cc(OC)c1 |  | 3.66 µM (active)
31 | Cc1ccccc1S(=O)(=O)N1[C@@H](c2cccc(Cl)c2)C(C(=O)OC(C)(C)C)=CC[C@H]1c1ccc(Cl)cc1 | 0% | 
32 | O=[N+]([O-])c1cc(-c2nc(-c3ccccc3)no2)ccc1NCc1ccco1 | 17.7% | 
33 | Cc1ccc2[nH]c(=O)c(CN(CC3COCCO3)C(=O)Nc3ccccc3C)cc2c1 (configuration not stated) | -18.7% | 
34 | Cc1nn(CC(=O)Nc2ccc(N(C)C)cc2)c(C)c1[N+](=O)[O-] | -5% | 
35 | COc1ccc(NC(=O)Cn2c(=O)cc(C)c3c(C)nn(-c4cccc(Cl)c4C)c32)cc1OC | 4.25% | 
36 | OC(Cc1ccc2ccccc2n1)c1ccc(Cl)c(Cl)c1 (configuration not stated) | 1.97% | 
37 | O=C(OCc1ccccc1)N1CCC2CC1c1cc(N3CCN(S(=O)(=O)c4cc(Cl)cc(Cl)c4)CC3)ccc12 (configuration not stated) | -9.13% | 
38 | CCn1c(C(O)c2cc(OC)ccc2OC)nc2ccccc21 (configuration not stated) | 0% | 
39 | COCCNc1nc(Nc2ccccc2Cl)c2sc(-c3ccccc3)cc2n1 | 1.9% | 
40 | O=C(NCc1ccccc1Cl)C1=Cc2cc(Br)ccc2OC1 | -7.05% | 
41 | COc1cccc(CNCc2c(C(=O)O)n(Cc3ccc(C)cc3)c3cc(C)ccc23)c1OC | -12.2% | 
42 | OC[C@@H]1O[C@H](n2cnc3c(SCc4ccccc4)ncnc32)[C@H](O)[C@H]1O | 0% | 

Row | Structure (SMILES) | activity change, negative = cytotoxicity | Potency
43 | CC(=O)c1ccccc1NC(=O)C1CC(=O)N(c2ccc3c(c2)OCCO3)C1 (configuration not stated) |  | 16.4 µM (active)
44 | COc1cccc(C(O)c2nc(-c3ccc(C)c(C)c3)cs2)c1 (configuration not stated) | -4.18% | 
45 | Cc1cccc(N(CC(=O)N2CCCC2)S(C)(=O)=O)c1C | -10.2% | 
46 | O=c1cc(N2CCCCC2)c(-c2ccccc2)nn1Cc1cccc(F)c1 | -29.3% | 
47 | Cc1ccc(C)c(NC(=S)NNC(=O)c2csc(C)c2)c1 |  | 18.4 µM (active)
48 | Cc1ccccc1CSCCNC(=O)c1ccc(N(C)S(=O)(=O)c2ccccc2)cc1 |  | 13 µM (active)
49 | CCOC(=O)c1c(NC(=O)CSc2cn(CCNC(=O)c3cccc(C(F)(F)F)c3)c3ccccc23)sc2c1CCC2 | 10.6% | 
50 | CCc1ccc(C(CNc2nc(C(F)(F)F)nc3ccccc23)N(C)C)cc1 (configuration not stated) |  | 16.4 µM (active)
51 | Cc1ccc(-c2noc(CSc3nnc(-c4cccs4)n3C)n2)cc1 |  | 13 µM (active)
52 | CCn1c(SCC(=O)NCC2CCCO2)nc2ccccc21 (configuration not stated) | 19.3% | 
53 | O=C(Cc1ccc(Cl)cc1)Nc1ccc2nn(-c3ccc(Cl)cc3)nc2c1 | 0.721% | 
54 | CCc1nc2ccc(C(=O)NCCNC(C)=O)cn2c1N(CC)Cc1cccc(Br)c1 | 5.36% | 
55 | CN(C)/C=C/c1c(C#N)c(=O)ncn1Cc1ccccc1 | -13.6% | 
56 | Cc1ccc(O)c(NC(=O)c2cc(-c3ccc(F)cc3)no2)c1 | 0% | 
57 | COC(=O)c1c(NC(=O)COC(=O)[C@@H](NS(=O)(=O)c2ccccc2)C(C)C)sc2c1CCC2 |  | 14.6 µM (active)
58 | O=C(Cn1c(-c2ccc(Cl)cc2)noc1=O)N1CCN(c2ccccc2F)CC1 |  | 9.2 µM (active)
59 | O=C(CCn1c(=O)c2ccccc2n(Cc2ccc(Cl)cc2)c1=O)NCc1ccc2c(c1)OCO2 | -6.5% | 
60 | COc1ccc(Cl)cc1C(=O)Nc1ccc(N(C)C(C)=O)cc1 |  | 16.4 µM (active)
61 | CCCNC(=O)C1(C)CCN1C(=O)Cc1ccc(-c2ccccc2)cc1 (configuration not stated) | -9.32% | 
62 | COc1cccc(-c2cnc(C(O)c3ccccc3OC)[nH]2)c1 (configuration not stated) | 14.8% | 
